Calls of active or inactive are those of the source.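 The calls were made as follows, unless noted: active = visually confirmed hit in the image check and inhibition above 20%; inconclusive = visually confirmed hit but inhibition not above 20%; inactive = no visual hit in the image check.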
Experiments:
[1] = inhibitors of TNFa-induced NFkB p65 translocation, primary screen, imaging, HUVEC, MLSMR starter and 10KST1 sets (AID 438;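 active = inhibition above 20% together with a positive visual image hit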;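 also: compound added about 3h40 before a 20 min TNFalpha stimulation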;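 as to inhibition: signal is the nuclear over cytoplasmic p65 intensity ratio per well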); settings: HUVEC TNFa-induced p65 nuclear translocation; cell count: measured here: nuclei count (cytotoxicity indicator), at 2.08 µM; inhibition: at 2 µM, stronger effect = higher value, 0% TNFa-plus-vehicle, 100% no-TNFa wells
[2] = reduction of polyQ htt aggregates in cells – imaging, exon1htt(103Q)mCFP cells, high-content imaging, primary screen (AID 483;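 active = visual image review flags a hit and inhibition of aggregation exceeds 20%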;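 also: compound exposure lasted 3 days before fixation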;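 as to nuclei count: percent of the per-plate median nuclei count of sample wells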); settings: exon1htt(103Q)mCFP cell line, aggregate imaging, at 2 µM; inhibition of aggregation: stronger effect = higher value; nuclei count: measured here: cell count, toxicity
[3] = endothelial E-selectin expression blockers – imaging, HUVEC, immunofluorescence, MLSMR starter and 10KST1 sets, primary screen (AID 487); settings: HUVEC TNFalpha-induced E-selectin immunofluorescence imaging, at 2 µM; inhibition: stronger effect = higher value; nuclei count: measured here: cell number, toxicity;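 as to inhibition: signal is fraction of cell area covered by stained E-selectin grains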;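 as to nuclei count: 100% = median nuclei count of all wells on the same plate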
[4] = molecular target: Voltage-gated potassium channel subunit beta-2 (Rattus norvegicus) (UniProt P62483); test: inhibitors of rat Kvbeta2 reductase activity – biochemical, NADPH fluorescence, primary screen (AID 622;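 active = fluorescence slope higher than the sample average by over 3 SD, cut at about -0.22 in these data, passing the limit was not always enough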;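 also: slope of raw intensity against log time taken from 70 to 1610 s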); settings: recombinant KvBeta, 4-cyanobenzaldehyde reduction, at 10 µM, stronger effect = higher value
[5] = molecular target: Voltage-gated potassium channel subunit beta-2 (Rattus norvegicus) (UniProt P62483); test: enhancers of rat Kvbeta2 NADPH turnover – biochemical, NADPH fluorescence, primary screen (AID 623;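 active = NADPH fluorescence slope more negative than the mean of all samples by about 3 SD, 99.7% confidence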;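 also: fluorescence intensity change per second fitted from 20 to 320 s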); settings: Recombinant KvBeta, NADPH fluorescence decrease slope, 10 min; at 10 µM; stronger effect = lower value
[6] = molecular target: Alpha-2C adrenergic receptor (Homo sapiens) (UniProt P18825); test: compounds altering alpha2C-coupled GIRK flux – cell-based, HEK293 alpha2C/GIRK1/2, thallium flux, primary screen (AID 624;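 active = fluorescence slope after compound addition differing from the mean of all screened samples at 99.7% confidence, in either direction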;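 also: slope of fluorescence ratio to pre-addition baseline per second over 15 to 24 s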); settings: thallium flux BTC fluorescence, at 10 µM, actives lie on both sides
[7] = blockers of RIG-like receptor reporter activation – cell-based, Sendai virus stimulus, luciferase, 10K MLSCN set, TLR/RLR signaling modifier project, primary screen (AID 602276;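 active = inhibition at or above 50% at 10 µM; inactive = inhibition below 50%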;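 also: firefly luciferase from ISG56 promoter only with Renilla not read in this screen; 0% = Sendai virus plus DMSO and 100% = medium plus DMSO without virus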); settings: HEK293 RL24 IRF3 luciferase reporter, at 10 µM, stronger effect = higher value
[8] = TLR3 IRF3 reporter activation blockers – cell-based, poly I:C stimulus, luciferase, 10K MLSCN set, primary screen (AID 602277;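 active = inhibition of the reporter signal at or above 50%; inactive = inhibition below 50%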); settings: HEK293-TLR3 RL24 IRF3 luciferase reporter, at 10 µM, stronger effect = higher value

Chain of Alpha-2C adrenergic receptor (Homo sapiens) (P18825 whole entry, looked up): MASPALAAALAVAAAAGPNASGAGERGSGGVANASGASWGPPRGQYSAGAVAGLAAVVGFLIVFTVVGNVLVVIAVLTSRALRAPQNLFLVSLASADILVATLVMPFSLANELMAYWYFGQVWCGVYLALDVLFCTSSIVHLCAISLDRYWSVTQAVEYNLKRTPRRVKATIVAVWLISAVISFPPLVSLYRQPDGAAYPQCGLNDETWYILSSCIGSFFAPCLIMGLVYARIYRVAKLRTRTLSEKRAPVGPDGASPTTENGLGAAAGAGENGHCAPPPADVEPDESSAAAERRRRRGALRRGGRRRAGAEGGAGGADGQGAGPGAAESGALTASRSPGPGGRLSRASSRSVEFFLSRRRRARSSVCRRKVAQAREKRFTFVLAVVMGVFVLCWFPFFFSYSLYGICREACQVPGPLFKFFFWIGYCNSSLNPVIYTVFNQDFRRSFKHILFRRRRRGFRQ
Chain of Voltage-gated potassium channel subunit beta-2 (Rattus norvegicus) (P62483 whole entry, looked up): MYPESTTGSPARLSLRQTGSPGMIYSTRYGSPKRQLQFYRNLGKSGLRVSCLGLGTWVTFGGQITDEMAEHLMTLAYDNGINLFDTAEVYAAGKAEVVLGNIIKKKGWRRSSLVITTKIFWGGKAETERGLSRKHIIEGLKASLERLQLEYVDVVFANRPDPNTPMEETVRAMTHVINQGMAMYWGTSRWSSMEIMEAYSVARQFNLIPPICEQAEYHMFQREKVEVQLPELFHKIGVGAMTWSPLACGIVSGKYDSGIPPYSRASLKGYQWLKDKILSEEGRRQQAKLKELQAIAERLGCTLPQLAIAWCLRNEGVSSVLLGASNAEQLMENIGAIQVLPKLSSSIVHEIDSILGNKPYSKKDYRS

| SMILES | cell count [1] | inhibition [1] | inhibition of aggregation [2] | nuclei count [2] | inhibition [3] | nuclei count [3] | fluorescence slope [4] | NADPH fluorescence slope [5] | slope [6] | inhibition [7] | inhibition [8] |
| --- | --- | --- | --- | --- | --- | --- | --- | --- | --- | --- | --- |
| O=S(=O)(NCc1ccccn1)c1ccc2c(c1)OCCO2 | 673 | 11.1% (inactive) | -27.1% (inactive) | 99.3% | -3.6% (inactive) | 102% | -0.354 (inactive) | -8e-05 (inactive) | 0.00513 (inactive) | 3.8% (inactive) | 5.59% (inactive) |
| O=C(Nc1ccc2c(c1)OCCO2)NC1CCCCC1 | 379 | 0.5% (inactive) | 20.1% (inactive) | 58.3% | -33.5% (inactive) | 102% | -0.487 (inactive) | -1.2e-05 (inactive) | 0.00607 (inactive) | -28.7% (inactive) | -68.9% (inactive) |
| C=CCc1ccccc1OCC(O)CN1CCN(Cc2ccc3c(c2)OCO3)CC1 (stereo not drawn) | 321 | 4.5% (inactive) | -3.4% (inactive) | 91.2% | -2% (inactive) | 91.6% | -0.457 (inactive) | 1.5e-05 (inactive) | 0.0057 (inactive) | 10.6% (inactive) | 1.32% (inactive) |
| O=P(O)(O)C(O)C(F)(F)C(F)(F)C(F)(F)C(F)F (stereo not drawn) | 436 | 8.1% (inactive) | -7% (inactive) | 108% | 12.7% (inactive) | 127% | -0.31 (inactive) | -2e-06 (inactive) | 0.0027 (inactive) | 19.8% (inactive) | 17.5% (inactive) |
| O=C(c1ccc2ccccc2n1)N1CCN(c2ccccc2)CC1 | 874 | 0% (inactive) | -15% (inactive) | 107% | -78.3% (inactive) | 142% | -0.476 (inactive) | 9.7e-06 (inactive) | 0.00614 (inactive) | -18.5% (inactive) | -4.71% (inactive) |
| CCCc1cc(C(=O)Nc2ccccc2C(=O)OC)no1 | 864 | 5.5% (inactive) | 4.8% (inactive) | 92.4% | -50.4% (inactive) | 111% | -0.629 (inactive) | -3.3e-06 (inactive) | 0.0059 (inactive) | -14.6% (inactive) | -14.1% (inactive) |
| Cc1ccc2nc3c(cc(C(=O)NCC4CCCO4)n3C)c(=O)n2c1 (stereo not drawn) | 405 | 9.7% (inactive) | 2.7% (inactive) | 111% | -25.5% (inactive) | 114% | -0.0813 (active) | -3.2e-06 (inactive) | 0.00481 (inactive) | -21.8% (inactive) | -39.8% (inactive) |
| CC(C)Sc1nc2c(c(=O)n1-c1ccc(F)cc1)SCC2 | 384 | -5.2% (inactive) | -10.1% (inactive) | 106% | -22% (inactive) | 108% | -0.519 (inactive) | -8.5e-05 (inactive) | 0.00437 (inactive) | -15.9% (inactive) | -9.58% (inactive) |
| CC(C)CN(CC(C)C)C(=O)C12CCC(C)(C(=O)C1)C2(C)C (stereo not drawn) | 720 | -10.4% (inactive) | 13.7% (inactive) | 99.8% | -45.3% (inactive) | 115% | -0.452 (inactive) | 0.000106 (inactive) | 0.00697 (inactive) | -21.4% (inactive) | -2.9% (inactive) |
| O=C(Cn1nc(Cc2cccnc2)c2ccccc2c1=O)Nc1ccc2c(c1)OCO2 | 576 | 3% (inactive) | 22.2% (inactive) | 109% | -9.3% (inactive) | 98.3% | -0.55 (inactive) | -3.9e-05 (inactive) | 0.00644 (inactive) | 10.9% (inactive) | 18.1% (inactive) |
| COc1ccc(C(=O)CN2C(=O)NC3(CCCc4ccccc43)C2=O)cc1OC (stereo not drawn) | 412 | -9% (inactive) | 2.7% (inactive) | 94.1% | 35.3% (inactive) | 87.2% | -0.51 (inactive) | -2.4e-05 (inactive) | 0.00564 (inactive) | 15.1% (inactive) | 13.4% (inactive) |
| COc1ccc(-c2nnc(SCC(=O)Nc3cc(C)on3)n2C)cc1OC | 364 | 2.6% (inactive) | -9.8% (inactive) | 87.3% | -12.1% (inactive) | 108% | -0.473 (inactive) | -1.3e-05 (inactive) | 0.00613 (inactive) | -4.06% (inactive) | 25% (inactive) |
| COc1cccc(NC(=O)c2nnn(Cc3ccc(Br)cc3F)c2N)c1 | 674 | -2.8% (inactive) | 28.1% (inactive) | 109% | -61.5% (inactive) | 108% | -0.484 (inactive) | -4e-05 (inactive) | 0.00669 (inactive) | 16.4% (inactive) | 9.8% (inactive) |
| Cc1ccc(-c2cn3cccnc3n2)cc1NC(=O)c1ccc(Br)o1 | 420 | 4.7% (inactive) | 30.5% (inactive) | 66.8% | -274% (inactive) | 103% | -0.0541 (active) | 1.6e-06 (inactive) | 0.00595 (inactive) | -11.9% (inactive) | -53% (inactive) |
| CC(=O)N1CCN(S(=O)(=O)c2ccc(S(=O)(=O)NC3CC3)cc2)CC1 | 716 | -8.1% (inactive) | 0.7% (inactive) | 99.7% | 33.9% (inactive) | 112% | -0.444 (inactive) | -2.2e-05 (inactive) | 0.00506 (inactive) | 18.5% (inactive) | 18% (inactive) |
| COc1ccc(-c2nc(CS(=O)CC(=O)N3CCCC3)c(C)o2)cc1 (stereo not drawn) | 465 | 2.6% (inactive) | 6.1% (inactive) | 100% | -51.5% (inactive) | 100% | -0.482 (inactive) | -3.2e-05 (inactive) | 0.006 (inactive) | 26% (inactive) | 5.74% (inactive) |
| CCCCn1c(SCC(=O)NCc2ccccc2)nc2ccc(N3CCOCC3)cc2c1=O | 372 | 4.3% (inactive) | 10.3% (inactive) | 89% | -28% (inactive) | 110% | -0.351 (inactive) | 2.2e-06 (inactive) | 0.00561 (inactive) | -6.72% (inactive) | 5.47% (inactive) |
| COC(=O)C1=C(C)Nc2ncnn2C1c1ccc(C)o1 (stereo not drawn) | 620 | 4.7% (inactive) | -58.3% (inactive) | 95.5% | 9.8% (inactive) | 108% | -0.581 (inactive) | -8.1e-06 (inactive) | 0.0055 (inactive) | -15.9% (inactive) | -6.27% (inactive) |
| c1ccc(-c2nc3ccccc3nc2-c2ccccn2)nc1 | 746 | -8.5% (inactive) | 4.8% (inactive) | 93.9% | -17.4% (inactive) | 118% | -0.491 (inactive) | -3.4e-05 (inactive) | 0.0056 (inactive) | 11.1% (inactive) | 14.2% (inactive) |
| CCCC(=O)n1nc(-c2ccc(OC)cc2)nc1N | 239 | -3.7% (inactive) | 17.1% (inactive) | 80% | -20.1% (inactive) | 77% | -0.483 (inactive) | -4.3e-05 (inactive) | 0.00574 (inactive) | 12.9% (inactive) | 14.6% (inactive) |
| COc1cccc(-c2nnc(SCC(=O)N3CCCc4ccccc43)o2)c1 | 642 | 3.6% (inactive) | -6.3% (inactive) | 100% | -56.4% (inactive) | 109% | -0.378 (inactive) | -5e-05 (inactive) | 0.00375 (inactive) | 5.85% (inactive) | 26.1% (inactive) |
| CC(Oc1ccccc1)C(=O)NC1CCN(Cc2ccccc2)CC1 (stereo not drawn) | 705 | -5.2% (inactive) | 2.1% (inactive) | 108% | 0.4% (inactive) | 103% | -0.418 (inactive) | -1.8e-05 (inactive) | 0.00578 (inactive) | 11.2% (inactive) | 21.3% (inactive) |
| CC(=O)Nc1ccc(NC(=O)C(C)Oc2ccccc2F)cc1 (stereo not drawn) | 321 | 3.9% (inactive) | 9.4% (inactive) | 104% | 4.3% (inactive) | 112% | -0.65 (inactive) | 1.9e-05 (inactive) | 0.00945 (inactive) | 9.2% (inactive) | 12.4% (inactive) |
| Cc1ccc(S(=O)(=O)N2CCCC(C(=O)NC3=NCCS3)C2)cc1 (stereo not drawn) | 306 | 7.4% (inactive) | -0.7% (inactive) | 111% | -27.5% (inactive) | 106% | -0.601 (inactive) | -3.9e-05 (inactive) | 0.00373 (inactive) | 14.7% (inactive) | 13.5% (inactive) |
| COCCn1c(CN(Cc2ccccc2)Cc2ccccc2)nc2c1c(=O)n(C)c(=O)n2C | 633 | -19% (inactive) | -10.5% (inactive) | 100% | -48.5% (inactive) | 115% | -0.56 (inactive) | 6.1e-06 (inactive) | 0.00386 (inactive) | 18.4% (inactive) | 23.3% (inactive) |
| O=S(=O)(c1ccc2c(c1)OCCO2)N1CCC(n2nnc3cc(F)ccc32)CC1 | 577 | -9.9% (inactive) | 1.5% (inactive) | 78% | -24.6% (inactive) | 103% | -0.5 (inactive) | -3e-05 (inactive) | 0.00521 (inactive) | 17.3% (inactive) | 17.7% (inactive) |
| O=C(Nc1ccc2c(c1)nc1n2CCSC1)c1ccccc1 | 487 | -0.5% (inactive) | 13.7% (inactive) | 106% | -0.8% (inactive) | 119% | -0.444 (inactive) | -1.4e-05 (inactive) | 0.00391 (inactive) | -30.3% (inactive) | -80.3% (inactive) |
| Cc1cc(S(=O)(=O)N(Cc2ccccc2)Cc2ccc(N(C)C)cc2)ccc1-n1cnnn1 | 793 | 3.3% (inactive) | -7.8% (inactive) | 94.8% | -58.8% (inactive) | 130% | -0.293 (inactive) | -5.5e-05 (inactive) | 0.00447 (inactive) | 15.7% (inactive) | 36.4% (inactive) |

Source: PubChem BioAssay
